In PubChem BioAssay (NCATS):
Inconclusive results are not listed. The source made the active and inactive calls. Calls follow the shape of the full dose curve.

Test: Cell Viability - HepG2 (AID 433);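 also: potency for ATP loss meaning cytotoxicity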
Settings: qHTS
Description: NIH Chemical Genomics Center [NCGC]
NIH Molecular Libraries Screening Centers Network [MLSCN]
National Institutes of Environmental Health Sciences [NIEHS]
National Toxicology Program [NTP]
We have developed a 1536-well cell-based assay for quantitative high throughput screening (qHTS) against a number of cell lines to determine in vitro cytotoxicity of small molecules. This particular assay uses the HepG2 cell line which is derived from hepatocellular carcinoma.
NCGC Assay Protocol Summary:
The CellTiter-Glo luminescent cell viability assay (Promega) is a homogeneous method to measure the number of viable cells in culture. The end point readout of this assay is based on quantitation of intracellular ATP, an indicator of metabolic activity, using the luciferase reaction. Luciferase catalyzes the oxidation of beetle Luciferin to oxyluciferin and light in the presence of ATP. The luminescent signal is proportional to amount of ATP present.
Using the CellTiter-Glo luminescent cell viability assay, the amount of cellular ATP was measured in the HepG2 cell line with complete culture medium following compound treatment for 40 hours. The assay was performed in opaque white Kalypsys 1536-well plates. In the screen, tamoxifen and doxorubicin were used as positive controls. Library compounds were measured for their ability to cause acute toxicity in the cell line, as reflected by a decrease in intracellular ATP levels, in a concentration-dependent manner. Data were normalized to the controls for basal activity (DMSO only) and 100% inhibition (100 uM tamoxifen). AC50 values were determined from concentration-response data modeled with the standard Hill equation.
qHTS protocol fo CellTiter Glo HepG2 cellular assay
[Step] [Parameter] [Value] [Description]
1. Reagent; 5 uL; 1500 HepG2 cells/well
2. Time; 5 hr; 37 °C incubation
4. Controls; 23 nL; Tamoxifen 0.34 uM to 100 uM & Doxorubicin 0.02 nM to 100 uM
5. Time; 40 hr; 37 °C incubation
6. Reagent; 5 uL; CellTiter Glo reagent
7. Time; 20 min; Room Temperature
8. Detection; Luminescence; Viewlux plate reader
Keywords: cell viability, cytotoxicity, HepG2 cell line, luminescence, NTPHTS, NTPHTS_NCGC, NIEHS, EPA, DSSTox, MLSMR, MLSCN, NIH Roadmap, qHTS, NCGC
Potency is read from the fitted curve at half-maximal effect.

Structure (SMILES)	Potency
Nc1cc(Cl)c([N+](=O)[O-])cc1O	> 92 µM (inactive)
CCCCC/C=C/C=C/C=O	> 92 µM (inactive)
Cc1ccc(Br)cc1	> 92 µM (inactive)
BrC/C=C/CBr	> 92 µM (inactive)
Clc1cc(Cl)cc(Cl)c1	> 92 µM (inactive)
Clc1ccccn1	> 92 µM (inactive)
CCC(O)C(C)(C)C (stereo not given)	> 92 µM (inactive)
NC(N)=S	> 92 µM (inactive)
[O-]/[N+](=N\O)c1ccccc1	> 92 µM (inactive)
Cc1ccc(CO)cc1	> 92 µM (inactive)
Cc1ccc(C)cc1	> 92 µM (inactive)
C[C@@H]1CC2(OC3C[C@@]4(C)C5=CC[C@H]6C(C)(C)C(O[C@@H]7OC[C@@H](O)[C@H](O)[C@H]7O)CC[C@@]67C[C@@]57CC[C@]4(C)C31)OC(O)C1(C)OC21 (stereo not given in full)	> 92 µM (inactive)
CCCCC(CC)C(=O)O (stereo not given)	> 92 µM (inactive)
NCCCCCCN	> 92 µM (inactive)
CCCCN(CCO)CCCC	> 92 µM (inactive)
C=CCOC(=O)CCCCCCCC	> 92 µM (inactive)
CCOCCOCC	> 92 µM (inactive)
Cc1ccc2nc(-c3ccc(N)cc3)sc2c1S(=O)(=O)O	> 92 µM (inactive)
CCC(C)(C)C(=O)O	> 92 µM (inactive)
FC(F)(F)c1cccc(Cl)c1	> 92 µM (inactive)

Structure (SMILES)	Potency
FB(F)F	> 92 µM (inactive)
CNc1ccccc1	> 92 µM (inactive)
O=P(O)(OCc1ccccc1)OCc1ccccc1	> 92 µM (inactive)
O=Cc1ccc(Cl)cc1	> 92 µM (inactive)
C=CC(=O)OCCCC	> 92 µM (inactive)
CC(C)CO	> 92 µM (inactive)
CC=C(Cl)Cl	> 92 µM (inactive)
ON=C1CCCCC1	> 92 µM (inactive)
Cc1ccc(C)c([N+](=O)[O-])c1	> 92 µM (inactive)
C/C=C1\CC2C=CC1C2 (stereo not given)	> 92 µM (inactive)
O=C(O)c1cccc(Cl)c1Cl	> 92 µM (inactive)
COC(=O)CS	> 92 µM (inactive)
Cc1cccc2ccccc12	> 92 µM (inactive)
Cc1ccc2ncccc2c1	> 92 µM (inactive)
CC=O	> 92 µM (inactive)
O=Cc1ccc(C(=O)O)cc1	> 92 µM (inactive)
Cc1ccccc1C=O	> 92 µM (inactive)
Cc1ccc([N+](=O)[O-])c(N)c1	> 92 µM (inactive)
Oc1c(Cl)ccc(Cl)c1Cl	> 92 µM (inactive)
CC(=O)OC(C)=O	> 92 µM (inactive)
